About 79,000 compounds went through this panel and 15% of them were active in at least one assay; those are over-represented in the sample as a whole. Activity calls are given as the source filed them. No stated cut-off is given here; in the data, active means growth inhibition above about 70%; inactive means the rest.
Experiments:
[1] = NCI Yeast Anticancer Drug Screen. Data for the wt2 strain (AID 169);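 further: 0% = growth of vehicle-treated yeast cultures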; details: S. cerevisiae wt2 strain growth inhibition, stronger effect = higher value
How it was run: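 Yeast cells were exposed to test compounds, and growth inhibition was measured relative to vehicle-treated controls.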

[2] = NCI Yeast Anticancer Drug Screen. Data for the sgs1 strain (AID 173);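 further: 0% = growth of vehicle-only control cultures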; details: S. cerevisiae sgs1 mutant, stronger effect = higher value
How it was run: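 Yeast mutant strains carrying defined defects in DNA damage repair or cell cycle control were exposed to test compounds. Growth inhibition was scored against vehicle-treated controls.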

[3] = NCI Yeast Anticancer Drug Screen. Data for the mlh1 rad18 strain (AID 175); details: S. cerevisiae mlh1 rad18 strain growth inhibition, stronger effect = higher value
How it was run: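 Growth inhibition of the yeast strain was measured after compound exposure and expressed relative to vehicle-treated controls. The strain carries defined defects in DNA damage repair.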

[4] = NCI Yeast Anticancer Drug Screen. Data for the rad18 strain (AID 177); details: S. cerevisiae rad18 mutant growth inhibition, stronger effect = higher value
How it was run: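 Yeast carrying a defined DNA damage repair alteration were exposed to compounds. Growth inhibition was expressed relative to vehicle-treated controls.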

[5] = NCI Yeast Anticancer Drug Screen. Data for the rad52 strain (AID 147);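 further: 0% = growth of vehicle-treated control cultures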; details: S. cerevisiae rad52 mutant growth inhibition, stronger effect = higher value
How it was run: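 Yeast strain carrying a DNA damage repair alteration was exposed to test compounds. Growth inhibition was measured relative to vehicle-treated controls.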

[6] = NCI Yeast Anticancer Drug Screen. Data for the wt1 strain (AID 149);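 further: 0% = growth of vehicle-treated wt1 cultures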; details: S. cerevisiae wt1 strain (SPY 50644) growth inhibition, stronger effect = higher value
How it was run: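 wt1 yeast, compound-treated; % growth inhibition vs vehicle control.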

[7] = NCI Yeast Anticancer Drug Screen. Data for the rad50EPP+ strain (AID 151);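 further: 0% = growth of vehicle-treated control cultures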; details: S. cerevisiae rad50 mutant strain, stronger effect = higher value
How it was run: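 Yeast strain carrying rad50 alteration (rad50EPP+) exposed to compounds; growth inhibition measured relative to vehicle-treated controls.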

[8] = NCI Yeast Anticancer Drug Screen. Data for the mgt1 strain (AID 153); details: S. cerevisiae mgt1 mutant growth inhibition, stronger effect = higher value
How it was run: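 Yeast mgt1 strain (DNA repair/cell-cycle alteration panel) exposed to compounds; growth inhibition measured relative to vehicle-treated controls.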

[9] = NCI Yeast Anticancer Drug Screen. Data for the rad50 strain (AID 155);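 further: 0% = growth of vehicle-only cultures of the same strain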; details: S. cerevisiae rad50 strain growth inhibition, stronger effect = higher value
How it was run: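 Genetically altered yeast (DNA repair pathway); compound treatment; growth inhibition vs vehicle ctrl.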

[10] = NCI Yeast Anticancer Drug Screen. Data for the mec2-1 strain (AID 157); details: S. cerevisiae mec2-1 strain, stronger effect = higher value
How it was run: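 mec2-1 yeast strain, carrying an alteration in DNA damage repair or cell cycle control, was exposed to compounds; growth inhibition was measured relative to vehicle-treated controls.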

[11] = NCI Yeast Anticancer Drug Screen. Data for the rad14 strain (AID 159);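 further: 0% = growth of vehicle-treated control cultures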; details: S. cerevisiae rad14 strain growth inhibition, stronger effect = higher value
How it was run: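 Test compounds were applied to a repair-deficient yeast strain. Its growth was then compared with that of cultures given vehicle alone, and inhibition was expressed relative to those controls.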

[12] = NCI Yeast Anticancer Drug Screen. Data for the sgs1 mgt1 strain (AID 161);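 further: 0% = growth of cultures given vehicle only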; details: S. cerevisiae sgs1 mgt1 strain, stronger effect = higher value
How it was run: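 Yeast cells carrying a defined DNA-repair defect were exposed to test compounds. Growth inhibition was measured relative to vehicle-treated controls.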

[13] = NCI Yeast Anticancer Drug Screen. Data for the CLN2oe strain (AID 163);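 further: 0% = growth of vehicle-only control cultures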; details: S. cerevisiae CLN2oe strain, stronger effect = higher value
How it was run: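 Yeast cells carrying a defined cell-cycle control alteration were exposed to test compounds. Growth inhibition was scored against vehicle-treated control cultures.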

[14] = NCI Yeast Anticancer Drug Screen. Data for the cln2 rad14 strain (AID 165);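 further: 0% = growth equal to vehicle treated cultures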; details: S. cerevisiae cln2 rad14 strain, stronger effect = higher value
How it was run: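 Yeast carrying cln2 and rad14 alterations (cell cycle control and DNA damage repair) were exposed to compounds. Growth inhibition was measured against vehicle-treated controls.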

[15] = NCI Yeast Anticancer Drug Screen. Data for the bub3 strain (AID 167); details: S. cerevisiae bub3 mutant strain, stronger effect = higher value
How it was run: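 Yeast carrying a defined mutation is treated with each compound, and growth is compared with that of vehicle-exposed cells to give inhibition.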

[16] = at 5.0 µM (retest, dose inferred, filed as 0.5)
[17] = at 50.0 µM (retest, dose inferred, filed as 5.0)

Measured: growth inhibition

CC(C)OC(=O)NNc1c(Cl)cc(Cl)cc1Cl
inactive: [1]; at 1.2 µM 2% | [1]; at 3.7 µM 3% | [1]; at 11.0 µM 2% | [1]; at 33.0 µM 9% | [1]; at 100.0 µM 17% | [2]; at 1.2 µM -3% | [2]; at 3.7 µM -2% | [2]; at 11.0 µM 0% | [2]; at 33.0 µM 8% | [2]; at 100.0 µM 9% | [3]; [16] 10% | [3]; [17] 38% | [3]; at 50.0 µM 24.9% | [4]; at 1.2 µM 0% | [4]; at 3.7 µM 15% | [4]; at 11.0 µM 33% | [4]; at 33.0 µM 40% | [4]; at 100.0 µM 27%

CSC(=S)N/N=C/c1ccccc1
active: [7]; at 100.0 µM 75% | [9]; at 11.0 µM 82% | [9]; at 33.0 µM 83% | [9]; [17] 86% | [9]; at 50.0 µM 94.6% | [9]; at 100.0 µM 82% | [10]; [17] 76% | [10]; at 50.0 µM 75.8% | [12]; [17] 87% | [12]; at 50.0 µM 75.2% | [15]; [17] 82% | [15]; at 50.0 µM 90% | [3]; [17] 85% | [3]; at 50.0 µM 89.5% | [4]; at 11.0 µM 86% | [4]; at 33.0 µM 86% | [4]; at 100.0 µM 81%
inactive: [5]; at 1.2 µM 10% | [5]; at 3.7 µM 20% | [5]; at 11.0 µM 53% | [5]; at 33.0 µM 67% | [5]; at 100.0 µM 67% | [6]; at 1.2 µM 4% | [6]; at 3.7 µM 11% | [6]; at 11.0 µM 29% | [6]; at 33.0 µM 48% | [6]; at 100.0 µM 43% | [7]; at 1.2 µM -1% | [7]; at 3.7 µM 2% | [7]; at 11.0 µM 16% | [7]; at 33.0 µM 60% | [8]; at 1.2 µM 3% | [8]; at 3.7 µM 2% | [8]; at 11.0 µM 22% | [8]; at 33.0 µM 27% | [8]; at 100.0 µM 39% | [9]; at 1.2 µM 28% | [9]; at 3.7 µM 57% | [9]; [16] 38% | [10]; at 1.2 µM 5% | [10]; at 3.7 µM 13% | [10]; [16] 48% | [10]; at 11.0 µM 10% | [10]; at 33.0 µM 20% | [10]; at 100.0 µM 23% | [11]; at 1.2 µM -1% | [11]; at 3.7 µM -1% | [11]; at 11.0 µM 12% | [11]; at 33.0 µM 22% | [11]; at 100.0 µM 29% | [12]; [16] 26% | [13]; at 1.2 µM -3% | [13]; at 3.7 µM 3% | [13]; at 11.0 µM 14% | [13]; at 33.0 µM 22% | [13]; at 100.0 µM 17% | [14]; [16] 16% | [14]; [17] 21% | [14]; at 50.0 µM 49.3% | [15]; at 1.2 µM 32% | [15]; at 3.7 µM 28% | [15]; [16] 46% | [15]; at 11.0 µM 59% | [15]; at 33.0 µM 60% | [15]; at 100.0 µM 59% | [1]; at 1.2 µM -2% | [1]; at 3.7 µM 2% | [1]; at 11.0 µM 16% | [1]; at 33.0 µM 28% | [1]; at 100.0 µM 37% | [2]; at 1.2 µM 0% | [2]; at 3.7 µM 5% | [2]; at 11.0 µM 21% | [2]; at 33.0 µM 44% | [2]; at 100.0 µM 55% | [3]; [16] 48% | [4]; at 1.2 µM 23% | [4]; at 3.7 µM 55%

Reference: PubChem BioAssay (NCI)
